Where “and” joins values, the source holds several entries; their conditions need not be identical. Equal entries are not always repeated. Calls of active or inactive are those of the source. Cut-off read from the data, not from the text of the source, unless noted: active = parasite load remaining mostly below about 12% (no sharp cut-off); inactive = mostly above about 10%.
Tests used:
[1] = hESC survival regulators, cell-based (AID 493140; call rule not given here;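 note: cells exposed to compounds for four days before counting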); details: human embryonic stem cell survival screen; stronger effect = higher value
[2] = liver-stage malaria parasite growth inhibition, primary screen, cell-based, HepG2, luciferase luminescence, HepG2 viability (AID 624349);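 note: 100% = mean of DMSO negative control wells on the same plate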; details: P. berghei liver stage in HepG2, luciferase luminescence, concentration not given here; parasite load remaining: stronger effect = lower value; viability: measured here: HepG2 viability without parasites
[3] = stimulators of nuclear beta-catenin in C2C12, primary screen, imaging, WNT3A-conditioned medium, mouse C2C12, NPC library (AID 1117326; in the data active = nuclear beta-catenin stimulation mostly above about 4.2%, no sharp cut-off; inactive = mostly below about 10%); details: stronger effect = higher value
[4] = stimulators of insulin release from INS-1E, primary screen, cell-based, 5 mM glucose, NPC library (AID 1117329;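 active = compound raises insulin release from rat beta cells at 5 mM glucose, no numeric limit stated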); details: rat INS-1E insulin secretion, at 10 µM, stronger effect = higher value
[5] = growth inhibition of GSK3B-pretreated HCT116 cells – cell-based, CellTiter-Glo, 0.2 to 20 µM (AID 1117336;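 active = compounds lowering colon cancer cell viability after pretreatment blocking the GSK3B kinase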); details: HCT116 viability after GSK3B inhibitor, at 20 µM, stronger effect = higher value
[6] = inhibition of endothelial tube formation, primary screen, imaging, VEGF stimulated, CD31 staining, tube area, NPC library (AID 1117340;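 active = compound that reduces growth-factor-driven endothelial tube area in a mixed cell culture, no cutoff stated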); details: VEGF-stimulated ADSC/ECFC co-culture, at 10 µM, stronger effect = higher value
[7] = glucagon-like peptide 1 release enhancers, primary assay, NCI-H716 cell line, NPC library (AID 1117341;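 active = compound raises GLP1 secretion from the human gut endocrine cells, with no numeric limit stated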); details: NCI-H716 cells, at 10 µM, stronger effect = higher value
[8] = HCT116 colon cancer cell growth inhibition, primary screen, CellTiter-Glo luminescence, NPC library (AID 1117342;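 active = compounds that lower survival of HCT116 colon cancer cells in the luminescence readout, no numeric limit stated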); details: at 20 µM (top of the series)
[9] = CellTiter-Glo luminescent readout of SW480 viability loss, NPC library primary (AID 1117343;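 active = compounds that lower viability of the colon cancer cells in the luminescence readout, with no numeric limit stated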); details: CellTiter-Glo luminescence; at 20 µM (top of the series)
[10] = decreased DLD-1 cellular survival, CellTiter-Glo luminescent readout, NPC compound collection, primary HTS (AID 1117346;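 active = compounds that lower survival of DLD-1 colon cancer cells in the luminescence readout, no cutoff given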); details: DLD-1 viability, CellTiter-Glo luminescence; at 20 µM (top of the series)
[11] = molecular target: 6-phosphogluconate dehydrogenase, decarboxylating (Homo sapiens) (UniProt P52209); assay: 6PGD enzyme inhibitors, primary screen, biochemical, human, recombinant enzyme, NADPH absorbance (AID 1159550;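 active = at least 20% inhibition of 6-phosphogluconate dehydrogenase activity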); details: recombinant 6PGD, NADPH absorbance 341 nm; at 10 µM; stronger effect = higher value
[12] = differential killing of epithelial or mesenchymal cells, primary screen, imaging, PC-3E GFP, TEM4-18 mCherry, co-culture (AID 1345086;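 active = compounds killing one labelled cell type while sparing the other, by normalised counts and ratio limits, not self-fluorescent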;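 for all read-outs here: cells exposed to compound for 72 h before imaging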;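 for red/green cell ratio (normalised): normalised mesenchymal count divided by normalised epithelial count so high means epithelial killing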); details: imaging cell counts, at 1 µM; for red/green cell ratio (normalised): actives lie on both sides
[13] = test system: Aerobactin synthetase IucA (Klebsiella pneumoniae hvKP1); assay: Biochemical IucA enzyme inhibition primary screen of the Spectrum library (AID 1346200; call rule not given here;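 note: 100% = wells without compound and 0% = wells lacking enzyme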); details: malachite green pyrophosphate, A620, at 8 µM, stronger effect = lower value
[14] = sensitizers of A549 cells to miR-34 induction, primary screen, imaging, A549 dox-inducible miR-34, nuclei and caspase counts (AID 1347080;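 active = compounds whose cell count with miR-34 switched on is under 0.7 times the count with it off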); details: A549 miR-34 inducible, Hoechst nuclei count, 48 h
[15] = molecular target: Mitogen-activated protein kinase 7 (Homo sapiens) (UniProt Q13164); assay: ERK5 transactivation activators in reporter cells, primary screen, cell-based, HTS (AID 1508626;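 active = luciferase signal above three times the same-plate solvent-only control wells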;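 note: luciferase driven by Gal4-ERK5 fusion binding five Gal4 sites before minimal TATA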); details: HeLa Gal4-ERK5 transactivation, 18 h, at 5 µM, stronger effect = higher value
[16] = survival rescue of mitochondrial mutant cells in low glucose, primary screen, MELAS cybrids, Rieske KO mouse fibroblasts, CellTiter-Glo (AID 1508586;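 active = mean z-score across replicates of 1.96 or higher in either the MELAS or the Rieske mutant cell line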;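 note: z relative to plate mean and SD of compound and empty wells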)
[17] = molecular target: NAD(+) hydrolase SARM1 (Homo sapiens) (UniProt Q6SZW1); assay: SARM1 TIR NADase inhibitors, cell lysate, NAD-Glo luminescence (AID 1508614;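 active = compound whose remaining NAD level is above about 45 nM, limit read from the data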;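 note: higher remaining NAD means stronger inhibition of SARM1 NADase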); details: SAM-TIR HEK293T lysate NADase, at 1 µM, stronger effect = higher value
[18] = measured here: epithelial PC-3E GFP cell survival
[19] = measured here: mesenchymal TEM4-18 mCherry cell survival
[20] = measured here: relative caspase fold change +Dox/-Dox
[21] = measured here: total cells with miR-34 induction, stronger effect = lower value
[22] = measured here: total cells without miR-34 induction
[23] = MELAS cybrid survival, CellTiter-Glo 48 h, stronger effect = higher value
[24] = Rieske KO mouse fibroblast survival, CellTiter-Glo 72 h

Chain of 6-phosphogluconate dehydrogenase, decarboxylating (Homo sapiens) (P52209 whole entry, looked up): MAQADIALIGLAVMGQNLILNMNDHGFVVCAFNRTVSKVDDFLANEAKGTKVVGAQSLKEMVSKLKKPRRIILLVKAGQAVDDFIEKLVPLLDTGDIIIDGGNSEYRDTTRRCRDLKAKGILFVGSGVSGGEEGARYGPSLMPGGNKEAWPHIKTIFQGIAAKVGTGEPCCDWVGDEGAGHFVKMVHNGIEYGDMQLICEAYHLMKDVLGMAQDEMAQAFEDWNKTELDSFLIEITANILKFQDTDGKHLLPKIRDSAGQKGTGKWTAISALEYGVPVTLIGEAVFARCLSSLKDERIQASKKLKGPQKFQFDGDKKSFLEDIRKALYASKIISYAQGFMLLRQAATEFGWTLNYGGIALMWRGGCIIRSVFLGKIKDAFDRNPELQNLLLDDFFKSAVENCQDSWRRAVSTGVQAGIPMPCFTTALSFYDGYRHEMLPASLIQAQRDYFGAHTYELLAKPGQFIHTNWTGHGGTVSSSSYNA
Chain of Mitogen-activated protein kinase 7 (Homo sapiens) (Q13164 whole entry, looked up, the tested form may be a part): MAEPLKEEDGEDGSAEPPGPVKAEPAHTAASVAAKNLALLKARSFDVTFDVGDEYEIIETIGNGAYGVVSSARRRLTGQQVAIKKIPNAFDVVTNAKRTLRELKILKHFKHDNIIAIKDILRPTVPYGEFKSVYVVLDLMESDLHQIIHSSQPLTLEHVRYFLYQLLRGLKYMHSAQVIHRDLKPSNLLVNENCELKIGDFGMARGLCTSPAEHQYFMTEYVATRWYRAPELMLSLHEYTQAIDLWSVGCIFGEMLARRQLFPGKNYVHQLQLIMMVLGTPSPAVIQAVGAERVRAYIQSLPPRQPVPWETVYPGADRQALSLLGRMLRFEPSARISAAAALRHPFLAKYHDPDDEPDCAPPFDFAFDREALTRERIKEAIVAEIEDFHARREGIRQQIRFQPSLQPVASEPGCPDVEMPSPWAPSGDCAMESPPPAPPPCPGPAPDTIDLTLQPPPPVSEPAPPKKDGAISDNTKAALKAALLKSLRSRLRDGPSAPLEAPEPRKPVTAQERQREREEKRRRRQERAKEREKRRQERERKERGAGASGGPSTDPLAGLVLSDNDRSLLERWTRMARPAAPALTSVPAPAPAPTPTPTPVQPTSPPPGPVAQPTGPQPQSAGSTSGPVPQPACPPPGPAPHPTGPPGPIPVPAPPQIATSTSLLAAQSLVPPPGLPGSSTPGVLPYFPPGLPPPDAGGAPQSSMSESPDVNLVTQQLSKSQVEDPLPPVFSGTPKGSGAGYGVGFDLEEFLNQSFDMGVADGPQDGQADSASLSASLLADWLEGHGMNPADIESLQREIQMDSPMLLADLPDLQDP
Chain of NAD(+) hydrolase SARM1 (Homo sapiens) (Q6SZW1 whole entry, looked up): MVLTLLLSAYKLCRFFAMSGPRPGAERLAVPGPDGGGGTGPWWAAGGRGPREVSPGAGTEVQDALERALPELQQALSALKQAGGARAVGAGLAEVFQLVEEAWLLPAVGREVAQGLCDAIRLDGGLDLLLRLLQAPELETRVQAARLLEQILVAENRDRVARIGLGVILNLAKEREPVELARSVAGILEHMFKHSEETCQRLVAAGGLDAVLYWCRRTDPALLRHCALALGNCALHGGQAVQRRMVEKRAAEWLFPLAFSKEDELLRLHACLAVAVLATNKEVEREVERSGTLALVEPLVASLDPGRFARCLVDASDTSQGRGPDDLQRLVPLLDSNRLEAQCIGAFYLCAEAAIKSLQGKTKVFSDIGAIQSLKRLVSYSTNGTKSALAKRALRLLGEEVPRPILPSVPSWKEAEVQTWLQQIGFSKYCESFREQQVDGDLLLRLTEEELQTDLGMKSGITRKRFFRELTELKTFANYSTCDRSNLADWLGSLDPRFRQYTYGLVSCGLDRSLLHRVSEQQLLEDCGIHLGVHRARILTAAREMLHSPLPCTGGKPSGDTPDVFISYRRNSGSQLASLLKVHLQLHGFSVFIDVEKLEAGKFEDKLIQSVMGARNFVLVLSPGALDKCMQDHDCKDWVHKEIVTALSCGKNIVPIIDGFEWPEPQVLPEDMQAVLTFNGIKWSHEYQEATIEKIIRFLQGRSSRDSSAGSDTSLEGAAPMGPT

CC1=C2[C@H]3OC(=O)[C@@H](C)[C@@H]3CC[C@@]2(C)C=CC1=O
survival [1]: 2.25 (inactive)
parasite load remaining [2]: 92.1% (inactive)
viability [2]: 72.5%
nuclear beta-catenin stimulation ([3]; at 10 µM): 0.7% (inactive)
nuclear beta-catenin stimulation ([3]; stimulation, at 2 µM): 1%
insulin secretion stimulation [4]: 0% (inactive)
viability decrease [5]: 1.65% (inactive)
tube area decrease [6]: 15.6% (inactive)
GLP1 secretion stimulation [7]: -0.6% (inactive)
inhibition of viability [8]: 1.8% (inactive)
viability decrease (inhibition) [9]: 14.6% (inactive)
viability decrease (inhibition) [10]: 3.8% (inactive)
inhibition [11]: 10.8% (inactive)
red/green cell ratio (normalised) [12]: 0.97 (inactive)
normalised cell number [12, 18]: 1.11
normalised cell number [12, 19]: 1.07
activity remaining [13]: 93.8% (inactive)
fold change ([14]; stronger effect = lower value): 0.915 (inactive)
fold change [14, 20]: 0.797
cell count [14, 21]: 8180
cell count [14, 22]: 8940
luciferase signal [15]: 44 AU (inactive)

O=[N+]([O-])O[C@H]1CO[C@H]2[C@@H]1OC[C@H]2O[N+](=O)[O-]
survival [1]: 6 (inactive)
parasite load remaining [2]: 88.7% (inactive) and 89.6% (inactive) and 73.9% (inactive)
viability [2]: 101% and 72.5% and 103%
nuclear beta-catenin stimulation ([3]; at 10 µM): 1.4% (inactive)
nuclear beta-catenin stimulation ([3]; stimulation, at 2 µM): 0.8%
insulin secretion stimulation [4]: 0.2% (inactive)
viability decrease [5]: -35.2% (inactive)
tube area decrease [6]: 2.7% (inactive)
GLP1 secretion stimulation [7]: -0.1% (inactive)
inhibition of viability [8]: -4.45% (inactive)
viability decrease (inhibition) [9]: 10.7% (inactive)
viability decrease (inhibition) [10]: -9.7% (inactive)
inhibition [11]: -5.58% (inactive)
red/green cell ratio (normalised) [12]: 1.14 (inactive)
normalised cell number [12, 18]: 1.17
normalised cell number [12, 19]: 1.33
activity remaining [13]: 86.8% (inactive)
fold change ([14]; stronger effect = lower value): 0.842 (inactive) and 0.816 (inactive)
fold change [14, 20]: 1.05 and 0.822
cell count [14, 21]: 8050 and 10900
cell count [14, 22]: 9560 and 13300
z-score [16, 23]: -0.72 (inactive)
z-score [16, 24]: -0.455
remaining NAD [17]: 10 nM (inactive)
luciferase signal [15]: 164 AU (inactive)

CC(C)[N+](C)(CCC(C(N)=O)(c1ccccc1)c1ccccc1)C(C)C
survival [1]: 6.08 (inactive)
parasite load remaining [2]: 94.4% (inactive) and 83.4% (inactive) and 60% (inactive)
viability [2]: 100% and 76.1% and 93.6%
nuclear beta-catenin stimulation ([3]; at 10 µM): 0.4% (inactive)
nuclear beta-catenin stimulation ([3]; stimulation, at 2 µM): -0.3%
insulin secretion stimulation [4]: -0.4% (inactive)
viability decrease [5]: -32.8% (inactive)
tube area decrease [6]: -3.8% (inactive)
GLP1 secretion stimulation [7]: -1.4% (inactive)
inhibition of viability [8]: -3.83% (inactive)
viability decrease (inhibition) [9]: 22% (inactive)
viability decrease (inhibition) [10]: -1.8% (inactive)
inhibition [11]: -13.2% (inactive)
red/green cell ratio (normalised) [12]: 0.98 (inactive)
normalised cell number [12, 18]: 1.19
normalised cell number [12, 19]: 1.17
activity remaining [13]: 119% (inactive)
fold change ([14]; stronger effect = lower value): 0.953 (inactive) and 0.875 (inactive)
fold change [14, 20]: 1.13 and 0.654
cell count [14, 21]: 8490 and 10700
cell count [14, 22]: 8910 and 12200
z-score [16, 23]: -0.488 (inactive)
z-score [16, 24]: -0.766
remaining NAD [17]: 10 nM (inactive)
luciferase signal [15]: 76 AU (inactive)

COc1c2c(cc3c1OCO3)CCN(C)C2
survival [1]: 4.08 (inactive)
parasite load remaining [2]: 101% (inactive) and 78.2% (inactive)
viability [2]: 102% and 69.9%
nuclear beta-catenin stimulation ([3]; at 10 µM): 0.2% (inactive)
nuclear beta-catenin stimulation ([3]; stimulation, at 2 µM): 1.3%
insulin secretion stimulation [4]: -1.1% (inactive)
viability decrease [5]: 5% (inactive)
tube area decrease [6]: 4.7% (inactive)
GLP1 secretion stimulation [7]: -0.1% (inactive)
inhibition of viability [8]: -4.7% (inactive)
viability decrease (inhibition) [9]: 36.7% (inactive)
viability decrease (inhibition) [10]: 4.85% (inactive)
inhibition [11]: 1.73% (inactive)
activity remaining [13]: 120% (inactive)
fold change ([14]; stronger effect = lower value): 0.866 (inactive)
fold change [14, 20]: 1.09
cell count [14, 21]: 9520
cell count [14, 22]: 11000

Source: PubChem BioAssay
